BAZ2B block: qHTS Assay for Inhibitors of BAZ2B | 360,000 compounds, 4.4% hits | Potency, µM (highest dose often 114 µM), for the others: top-dose activity change, negative = inhibition, most hits filed as inhibitors | Bromodomain adjacent to zinc finger domain protein 2B (Homo sapiens), Q9UIF8 | AlphaScreen BAZ2B-H3K14Ac peptide displacement; also: % is scaled to controls: 0 for no effect and ±100 for the full control effect; nearly all actives have a fitted effect of over 60% in size
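Complex of BAZ2B and biotin-H3K14Ac (50 nM apiece) forms over 30 min at RT, then faces library compounds up to 110 uM for another 30 min; AlphaScreen beads added, 20 min dark incubation, luminescence read.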
HP1b binding inh: HTS for Inhibitors of HP1-beta Chromodomain Interactions with Methylated Histone Tails. Chromobox protein homolog 1 (Homo sapiens), P83916. AlphaScreen HP1-beta / biotin-H3K9me3 peptide binding. Potency, µM (doses to about 114 µM), without a hit: at the top dose activity change, negative = inhibition, most hits filed as inhibitors. 390,000 compounds, 0.56% hits. AID 540317, 2011; also: nearly all actives have a fitted effect of over 70% in size
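Compound inhibition of the preformed complex between 50 nM HP1-beta and 50 nM biotinylated H3K9me3 peptide was read by AlphaScreen. Buffer was PBS pH 7.4 with 0.01% Tween-20. Incubations ran 30 min at room temperature, with 10 ug/mL donor/acceptor beads.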
G9a block: qHTS Assay for Inhibitors of Histone Lysine Methyltransferase G9a | Histone-lysine N-methyltransferase EHMT2 (Homo sapiens), Q96KQ7 | G9a H3K9 monomethylation, AlphaScreen, 2 h | Potency, µM (series often up to 102 µM), without a hit: top-dose activity, negative = inhibition, actives largely listed as inhibitors | 350,000 compounds, 8.8% hits; also: % is scaled to controls: 0 for no effect and ±100 for the full control effect; nearly all actives have a fitted effect of over 75% in size
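G9a (20 nM) preincubated 15 min RT with compounds, then 500 nM biotinylated H3K9 peptide and 20 uM SAM added; 2 h RT reaction. Monomethyl-H3K9 product detected by AlphaScreen with anti-H3K9me1 antibody, streptavidin donor and anti-rabbit IgG acceptor beads.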
GLS inh: qHTS for Inhibitors of Glutaminase (GLS) | 410,000 compounds, 0.21% hits | GLS enzymatic activity, qHTS titration | Potency, µM (series often up to 45.5 µM), inactives show at the top dose activity change, negative = inhibition, most hits filed as inhibitors | AID 624170, 2012 | Glutaminase kidney isoform, mitochondrial (Homo sapiens), O94925; also: % is scaled to controls: 0 for no effect and ±100 for the full control effect
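Read-out is an Amplex red fluorescence increase coupled through glutamate oxidase and HRP, measured before and after 30 min room-temperature incubation. hKGA is in 45 mM KH2PO4 (pH 8.2) with 0.02% Tween-20; glutamine added as 1mM solution.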
L3MBTL1 inh: qHTS Assay for the Inhibitors of L3MBTL1. Lethal(3)malignant brain tumor-like protein 1 (Homo sapiens), Q9Y468. AlphaScreen L3MBTL1–H3K9me1 peptide binding. Potency, µM (doses to about 57.1 µM), for inactives: at the highest dose activity, negative = inhibition, actives largely listed as inhibitors. 230,000 compounds, 0.66% hits; also: % is scaled to controls: 0 for no effect and ±100 for the full control effect; nearly all actives have a fitted effect of over 60% in size
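L3MBTL1 50 nM + b-AHA-H3(1-15)K9me1 75 nM, 30 min RT; compound added, 30 min RT; streptavidin donor/Ni-chelate acceptor beads 10 ug/mL each final, 30 min RT dark; AlphaScreen read.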
JMJD2A Tudor: qHTS Assay for Inhibitors of JMJD2A-Tudor Domain. Lysine-specific demethylase 4A (Homo sapiens), O75164. AlphaScreen JMJD2A-Tudor / H3K4me3 peptide binding. Potency, µM (doses to about 114 µM), without a hit: top-dose activity change, negative = inhibition, actives largely listed as inhibitors. 390,000 compounds, 4.4% hits. AID 504339, 2011; also: % is scaled to controls: 0 for no effect and ±100 for the full control effect; nearly all actives have a fitted effect of over 50% in size
Active calls of the source: *; ? = inconclusive; . = not tested or not shown; ! = not active in a repeat; [ ] = dose if it differs, or a comment. Only some compounds are listed: those with a hit (about 10% of all), similar ones and a draw of the others. Calls follow the shape of the dose curve; as a rule, active = well fitted curve in the direction sought with a large enough effect; inconclusive = small, poorly fitted or top-dose-only effect, or another doubt; inactive = no such curve, though single readings can be large; an effect the other way counts as inactive or inconclusive. Potency is read from the fitted curve at half-maximal effect.

SMILES	BAZ2B block	HP1b binding inh	G9a block	GLS inh	L3MBTL1 inh	JMJD2A Tudor
COc1ccc(S(=O)(=O)N2CCOCC2)cc1NC(=O)CCNC(=O)c1ccc(Br)cc1	1%	8%	16µM*	-14%	-9%	-14%
Cc1ccc(S(=O)(=O)C(C#N)c2nc3ccccc3nc2N2CCCCC2)cc1 (configuration not stated)	6%	.	45µM*	.	-2%	.
COc1ccc(C(c2nnnn2C2CCCC2)N2CCN(C3CCCC3)CC2)cc1OC (configuration not stated)	-34%	15%	?	-4%	6%	56µM*
CN1CCN(CC(=O)N2c3ccccc3C(=O)Nc3cccnc32)CC1	11%	.	30µM*!	-10%	12%	.
COc1ccc(/C=N/Nc2nccnc2Cl)cc1	4%	6%	2%	20%	.	-13%
NC(=O)CCN1CCCCC1	5%	26%	3%[0.501 µM]	6%	52%	-2%
CCCS(=O)(=O)N1CC(=O)N(c2cc(C)cc(C)c2)C(C)(C(=O)NC2CCCCCC2)C1 (configuration not stated)	3%	-6%	0%[59 µM]	-11%	.	-20%
Oc1ccc(Nc2ncnc3c2oc2ccccc23)cc1	-17%	41%	?	-3%	.	-29%
O=C(Cn1cnc2c(oc3ccccc32)c1=O)Nc1ccc(F)cc1F	?	7%	-49%[59 µM]	-12%	.	-31%
O=S(=O)(c1cccs1)N1CCN(CC(O)COC2CCCc3ccccc32)CC1 (configuration not stated)	50µM*	?	18µM*	-1%	5%	4µM*
CCOC(=O)c1c(C)[nH]c(CCC(=O)Nc2c(C)cccc2CC)c1C	1%	10%[57 µM]	10%[59 µM]	8%	.	-14%
COC(=O)C1=C(C)NC(COC(N)=O)=C(C(=O)OC(C)C)C1c1cccc(Cl)c1Cl (configuration not stated)	.	.	.	-3%	.	.
CC1CCCN(C2=C(NS(=O)(=O)c3ccc(Br)cc3)C(=O)c3ccccc3C2=O)C1 (configuration not stated)	3.5µM*	?	?	-19%	.	3.5µM*
COc1ccc(NC(=S)N/N=C/c2cccn2Cc2ccccc2F)cc1	-19%	22%	?	-24%	.	-5%
C=CC1=C(C(=O)O)N2C(=O)[C@@H](NC(=O)C(N=O)c3csc(N)n3)[C@H]2SC1 (some centres not stated)	.	.	1%[59 µM]	?	.	.
CCOc1ccc(C2C(C(=O)c3ccco3)=C(O)C(=O)N2CCN2CCOCC2)cc1OCC (configuration not stated)	-20%[57.1 µM]	23%	40µM*	4%	.	-16%
COC(=O)CSc1cnc2ccccc2n1	?	33%	17%[59 µM]	2%	.	10%
CCOc1ccc(C=NN2CCCCCC2)cc1OCC	.	?	.	6%	.	40µM*
COC(C(=O)Nc1ccc(NC(=O)C(OC)c2ccccc2)cc1)c1ccccc1 (configuration not stated)	-10%	54%	50µM*	-14%	5%	3%
CC(C)c1ccc(Nc2nc3c(S(=O)(=O)c4ccc(Br)cc4)nnn3c3ccsc23)cc1	-13%	20%	-19%[59 µM]	-10%	.	-18%
Nc1nc2nc(SCC(=O)N3CCCc4ccccc43)[nH]c2c(=O)[nH]1	-7%	.	79µM*	.	2%	.
CC(C)(C)c1ccc(C(=O)NC(=S)NCC2CCCO2)cc1 (configuration not stated)	-30%	18%	40µM*	4%	-6%	-15%
Cc1ccc(NS(=O)(=O)c2ccc3c(c2)C(Cl)(Cl)C(=O)N3)cc1C	.	.	.	.	.	-31%
Cc1cccc2c1-c1sc(C(=O)Nc3ccccc3N3CCN(C)CC3)cc1CO2	45µM*	-7%	.	-8%	.	?
CCCCn1c(=O)[nH]c(=O)c2c1nc(-c1ccc([N+](=O)[O-])cc1)n2CC	20%	27%	?	-10%	.	-3%
SMILES	BAZ2B block	HP1b binding inh	G9a block	GLS inh	L3MBTL1 inh	JMJD2A Tudor
CC(C)c1cccc(C(C)C)c1NC(=O)CNCC(O)c1ccccc1 (configuration not stated)	50µM*	-32%	10%	-2%	.	56µM*
Cn1c(N)c(C#N)c2c(c1=S)COC(C)(C)C2	2%	12%	-16%	9%	.	-11%
OCCn1c(-c2ccc3c(c2)OCO3)csc1=Nc1ccccc1	40µM*	?	-47%[12.7 µM]	8%	-9%	40µM*
OCCN1CCN(Cc2cccc(Oc3ccc(Cl)cc3)c2)CC1	?	15%	?	0%	2%	-19%
CC(C)c1ccc(NC2(C#N)C(=O)Nc3ccccc32)cc1 (configuration not stated)	?	11%	71µM*	3%	-3%	?
COC(=O)c1cc(NC(=O)c2ccccc2)c(=O)oc1C/C=N\OCc1ccc(Cl)cc1Cl	-9%	0%	40µM*	3%	.	-30%
O=C(c1cc(-c2ccccc2)n[nH]1)N1CCc2c([nH]c3ccccc23)C1c1ccccn1 (configuration not stated)	-37%	-6%	?	5%	?	?
O=C(Nc1c(Cl)cccc1Cl)c1cc(-c2cccc(O)c2)on1	?	40%	-10%[59 µM]	-3%	.	-17%
CC(=O)c1c(Nc2ccc3c(c2)OCCO3)oc(C)cc1=O	-9%	19%	79µM*	-2%	8%	-16%
CCOc1ccc(-c2nnc(SCC(=O)NCc3ccccc3)nc2-c2ccc(OCC)c(OC)c2)cc1OC	-3%	18%	-10%[59 µM]	?	.	-4%
CCc1cccc(CN2CCC(CNC(=O)Nc3ccc(Cl)cc3)CC2)c1	50µM*	27%	-13%	-1%	-9%	-19%
O=C(NCc1cccnc1)Nc1ccc(F)cc1F	12%	47%	5%[59 µM]	16%	.	-12%
CCc1ccc(N2CC(C(=O)OCc3nc4ccsc4c(=O)[nH]3)CC2=O)cc1 (configuration not stated)	5%	24%	3%[12.7 µM]	18µM*	?	-13%
CCN(CC)CCCNC(=O)Cn1c(-c2cccs2)cc2cc(Cl)ccc21	-3%	30%	-20%[59 µM]	-3%	.	-11%
O=C(CNC(=O)C1CCCCC1)OCCOc1ccccc1	.	35%[57 µM]	.	.	.	-10%[57.1 µM]
CC(=O)Nc1cc(NC(C)=O)cc(C(=O)N2CCCC3CCCCC32)c1 (configuration not stated)	50µM*	?	50µM*	?	.	56µM*
